Measured values: ChEMBL document CHEMBL3433997, “St. Jude Leishmania screening dataset” (2016)

What was measured:
Format in all cases: functional
[1] = target: Solute carrier family 2, facilitated glucose transporter member 1 (Homo sapiens) (UniProt P11166); test: ST_JUDE_LEISH: Cytotoxicity at 2uM final concentration against transgenic Leishmania Mexicana promastigotes LmGLUT1 that are glucose transport deficient and complemented with the human glucose transporter GLUT1. Activity is measured by DNA content using SYBR green in vitro
Solute carrier family 2, facilitated glucose transporter member 1 (Homo sapiens), sequence (P11166 whole entry): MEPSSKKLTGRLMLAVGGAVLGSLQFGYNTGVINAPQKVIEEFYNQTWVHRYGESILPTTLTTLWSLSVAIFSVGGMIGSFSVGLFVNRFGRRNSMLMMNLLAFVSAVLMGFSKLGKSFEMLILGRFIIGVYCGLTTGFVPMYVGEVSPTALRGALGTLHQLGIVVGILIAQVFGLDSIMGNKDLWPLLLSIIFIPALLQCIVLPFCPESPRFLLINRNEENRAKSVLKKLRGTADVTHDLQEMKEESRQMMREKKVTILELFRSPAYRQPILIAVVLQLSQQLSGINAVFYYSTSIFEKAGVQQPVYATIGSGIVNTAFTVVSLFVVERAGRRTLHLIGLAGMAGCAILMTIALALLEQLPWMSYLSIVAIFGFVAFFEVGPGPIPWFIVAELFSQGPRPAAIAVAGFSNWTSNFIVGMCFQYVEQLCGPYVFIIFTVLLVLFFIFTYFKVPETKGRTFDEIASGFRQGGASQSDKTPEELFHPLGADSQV

[2] = target: Hexose transporter 1 (Plasmodium falciparum) (UniProt O97467); test: ST_JUDE_LEISH: Cytotoxicity at 2uM final concentration against transgenic Leishmania Mexicana promastigotes LmPfHT that are glucose transport deficient and complemented with the Plasmodium falciparum hexose transporter. Activity is measured by DNA content using SYBR green in vitro
[3] = target: Glucose transporter (Leishmania mexicana) (UniProt O61059); test: ST_JUDE_LEISH: Cytotoxicity at 2uM final concentration against transgenic Leishmania Mexicana promastigotes LmGT2 that are glucose transport deficient and complemented with the L. Mexicana glucose transporter 2. Activity is measured by DNA content using SYBR green in vitro

Row | SMILES | inhibition [1] [%] | inhibition [2] [%] | inhibition [3] [%]
1 | COc1cc2nc(NCC3CCCCC3)nc(NCc3ccccc3)c2cc1OC | 3.26 | 4.81 | 0.32
2 | COc1c(C2CCN(CCCCNC(=O)c3cccc(-c4ccc(C(F)(F)F)cc4)c3)CC2)ccc2c1CCCC2 | 2.51 | 1.75 | 11.1
3 | Nc1c2ccccc2nc2cc(C(F)(F)F)ccc12 | 2.83 | 5.91 | 1.3
4 | COc1ccc2nccc(N3CCC(SCCNS(=O)(=O)c4ccc5c(c4)OCCO5)C3)c2n1 (stereo not drawn) | 5.04 | 3.57 | -0.04
5 | CN1CCN(CC(=O)Nc2cccc(-c3ccc(-c4nc5cc(F)ccc5[nH]4)s3)c2)CC1 | 7.26 | 7.42 | 5.89
6 | COc1ccc(-c2nc(NC(=O)Cc3ccc4c(c3)OCCO4)sc2C)cc1 | 3.71 | 4.52 | 5.29
7 | COc1ccc(Cc2nc(/N=C(\N)Nc3ccccc3)ccc2OC)cc1 | 0.38 | 1.68 | -0.02
8 | CC(=O)Nc1ccc(OCCN(Cc2ccccc2C(F)(F)F)c2ccc(C#N)c(C(F)(F)F)c2)c(Cl)c1 | 2.42 | 2.13 | 2.83
9 | O=C(/C=C/c1ccc(Cl)c(Cl)c1)NCCCCCN1CCCN(C(=O)Nc2cc(Cl)nc(Cl)c2)CC1 | 5.11 | 6.64 | 5.94
10 | CC(C)C1=C[C@H]2C[C@]3(C4OCCO4)[C@@H]4CC[C@@H](C)[C@H]4C[C@@]2(C(=O)OCC2COCO2)[C@]13C(=O)OC(c1ccccc1)c1ccccc1 (stereo partly drawn) | -1.18 | -2.48 | -1.79
11 | Cc1ccc2nc(C)n(C3CCN(C(=O)C4(c5ccccc5)CC4)CC3)c2c1 | 5.47 | 6.02 | 5.27
12 | CC1(C)C(=O)Nc2ccccc2N1C(=O)CN1CCN(c2ccccc2O)CC1 | 0.51 | -0.55 | -3.82
13 | c1ccc2c(CNCCCCCCNCc3c(OCC4CC4)ccc4ccccc34)c(OCC3CC3)ccc2c1 | 51.5 | 69.8 | 37.4
14 | CC1Cc2ccccc2N1S(=O)(=O)c1cccc(C(=O)Nc2nc(-c3ccccn3)cs2)c1 (stereo not drawn) | 13.8 | 14.6 | 5.62
15 | O=S(=O)(Nc1cccc(CCN2CCC(N3CCCCC3)CC2)c1)c1cccc2ccccc12 | 4.59 | 2.76 | 3.28
16 | COc1ccc(S(=O)(=O)NC2CCN(c3cc(C)nc(Nc4cccc(C#N)c4)n3)CC2)cc1 | 4.31 | 1.33 | 0.61
17 | CN(CC(=O)Nc1ccc(F)cc1)C(=O)c1ccc(-c2ccc(F)cc2)o1 | 5.1 | 7.16 | 5.24
18 | Cn1cnc2c(Nc3ccncc3)nc(-c3ccc4ccccc4c3)nc21 | -0.3 | 0.97 | -0.56

Row | SMILES | inhibition [1] [%] | inhibition [2] [%] | inhibition [3] [%]
19 | COc1cc(Nc2nccc(N3CCC(NC(=O)c4cccc(NC(C)=O)c4)C3)n2)cc(OC)c1OC (stereo not drawn) | 0.31 | 0.55 | -0.85
20 | O=[N+]([O-])c1cccc(CNCC2CCN(Cc3ccc4ccccc4c3)CC2)c1 | 16.5 | 3.55 | 2.23
21 | Cc1ccc(S(=O)(=O)n2nccc2-c2c(-c3ccc(Cl)cc3)noc2C)cc1 | 3.44 | 3.35 | 2.23
22 | Cc1[nH]c2c(NCc3ccc(F)cc3)nccc2c1C | 4.48 | 4.33 | 2.57
23 | CCc1ccc(C2CCN(CCCCNC(=O)c3ccc(-c4ccc(C#N)cc4)cc3)CC2)c(OCCO)c1 | 0.42 | 3.19 | 1.5
24 | CC(C)N1CCN(C(CN2CCN(CCCOc3ccc4ccccc4c3)CC2)c2ccc(F)cc2)CC1 (stereo not drawn) | 1.8 | 1.79 | -0.76
25 | COc1ccc(NC(=O)Nc2cccc(-c3ccc(-c4nc5cc(C(F)(F)F)ccc5[nH]4)cc3)c2)cc1 | 0.43 | -0.19 | -2.91
26 | Cc1ccc(Nc2cc(C)nn2-c2nc(C)cc(O)n2)cc1 | 75.4 | 73.6 | 67.6
27 | N#CCCn1nc(-c2ccc(Cl)cc2)c2c(c1=O)CCCC2 | 0.21 | 1.16 | 1.01
28 | CS(=O)(=O)CCNCc1cccc(-c2ccc3c(Nc4ccc(Oc5ccccc5)cc4)ccnc3c2)c1 | 0.35 | -0.06 | 1.33
29 | COc1ccc(NS(=O)(=O)c2ccccc2Br)cc1N1CCN(C)CC1 | 0.24 | -0.27 | 3.86
30 | CCNC(C)(C)CN(Cc1ccc(-c2ccc(C(F)(F)F)cc2)cc1)C(=O)Cn1c(CCc2cccc(F)c2F)nc(=O)c2ccccc21 | 3.91 | 3.3 | 2.34
31 | CCOC(=O)c1ccc(NC(=O)N[C@@H](Cc2ccccc2)C(=O)NC2CCN(Cc3ccc(O)cc3)C2)cc1 (stereo partly drawn) | -1.09 | 1.43 | -7.4
32 | O=C(Nc1cccc(-c2ccc(-c3nc4cc(C(F)(F)F)ccc4[nH]3)cc2)c1)Nc1ccc(Cl)c(Cl)c1 | 3.88 | 2.8 | 1.65
33 | Clc1ccc(C=NNc2ccnc3cc(Cl)ccc23)cc1 | 0.42 | 0.11 | -0.42
34 | COc1ccccc1C(=O)Nc1ccc(Nc2nc(C)cc(N3CCOCC3)n2)cc1 | 4.83 | 4.3 | 5.97
35 | Cc1noc(C)c1-c1cccc(CNCc2cccc(-c3cccc(-c4nc5cc(C(F)(F)F)ccc5[nH]4)c3)c2)c1 | 0.14 | 1.85 | 0.61
36 | Cc1nc2ccc3ccc(CNc4ccc5c(c4)CN([C@@H](CCC(=O)O)C(=O)O)C5=O)cc3c2c(=O)[nH]1 | 1.71 | -0.99 | -1.52
